# Assay outcomes from PubChem.
# TEAD-YAP inh – TEAD-YAP interaction inhibition, primary screen, TEAD-YAP interaction inhibitor project, luminescence, HEK-TIYL cells; AID 1259422, 2018; inhibition, % at 9.12 µM; TEAD-Gal4/YAP UAS-luciferase luminescence; actives 1.4% (n = 640,000); in the data active means inhibition above about 32%
# FBW7 act – FBW7 E3 ligase activators, primary screen, biochemical, AlphaScreen, human; actives 0.13% (n = 650,000); normalized activity (activation), % at 26.1 µM; AlphaScreen FBW7–phospho-cyclin E peptide binding, activator screen; AID 1259310, 2017; F-box/WD repeat-containing protein 7 (Homo sapiens), Q969H0; in the data active means normalized activity above about 1.9%;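 further: purified mutant Fbw7 with reduced substrate affinity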
# MITF inh – MITF inhibitors, primary screen, biochemical, AlphaScreen, human | Microphthalmia-associated transcription factor (Homo sapiens), O75030 | AlphaScreen MITF homodimerization, bead proximity signal | inhibition, % at 2.6 µM | actives 0.91% (n = 650,000) | AID 1259374, 2018; in the data active means inhibition above about 50%
# Target sequence (O75030 whole entry, looked up): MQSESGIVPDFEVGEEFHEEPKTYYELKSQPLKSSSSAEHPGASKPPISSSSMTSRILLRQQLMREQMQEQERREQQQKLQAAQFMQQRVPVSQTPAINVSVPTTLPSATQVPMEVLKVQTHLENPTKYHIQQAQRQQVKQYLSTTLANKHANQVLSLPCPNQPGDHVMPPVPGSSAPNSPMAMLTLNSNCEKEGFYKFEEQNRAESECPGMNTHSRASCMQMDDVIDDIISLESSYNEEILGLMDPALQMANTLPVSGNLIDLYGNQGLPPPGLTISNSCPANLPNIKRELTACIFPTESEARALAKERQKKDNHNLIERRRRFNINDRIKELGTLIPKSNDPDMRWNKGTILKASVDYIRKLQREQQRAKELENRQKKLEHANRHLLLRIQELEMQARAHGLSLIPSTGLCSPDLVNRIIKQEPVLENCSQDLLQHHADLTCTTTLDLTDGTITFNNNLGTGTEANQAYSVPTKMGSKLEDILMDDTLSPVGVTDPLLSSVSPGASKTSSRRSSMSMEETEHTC
# GPR151 activ – activators of human GPR151, primary screen, cell-based, PathHunter beta-arrestin, luminescence; G-protein coupled receptor 151 (Homo sapiens), Q8TDV0; PathHunter beta-arrestin GPR151 cells; activation, % at 11.2 µM; actives 1% (n = 650,000); in the data active means activation above about 4.9%
# MITF inh conf – MITF inhibitors, retest of hits, confirmation, biochemical, AlphaScreen, triplicate | inhibition, % at 2.6 µM | shares compounds with MITF inh | AID 1259372, 2018 | AlphaScreen MITF homodimerization, biotin/His-MITF beads | actives 16% (n = 4,700);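 active means inhibition above a cutoff derived from the DMSO control wells, cut at about 28% in these data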;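 further: inhibitors lower the bead chemiluminescence by keeping MITF from dimerizing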
# AlphaScreen intf2 – AlphaScreen optical interference compounds, counter-screen for MITF inhibitor project, biochemical, triplicate. AID 1259376, 2018. actives 7.6% (n = 4,700). LysRS AlphaScreen counterscreen, signal interference. inhibition, % at 2.6 µM. shares compounds with MITF inh;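 active means inhibition above a cutoff derived from the DMSO control wells, cut at about 30% in these data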
# Hits are given with their value; - = inactive; . = not tested or not shown. Hits are enriched below; roughly 3.5% of the tested compounds scored in any of these assays.
SMILES,TEAD-YAP inh,FBW7 act,MITF inh,GPR151 activ,MITF inh conf,AlphaScreen intf2
COc1ccc(C2c3[nH]c4ccccc4c3CCN2C(=O)CCCn2cncn2)c(F)c1 (stereo not drawn),-,-,-,-,.,.
O=C1c2ccccc2NC(c2ccc3c(c2)OCO3)N1Cc1ccccc1 (stereo not drawn),-,-,-,-,.,.
CCCCC[C@H](O)/C=C/[C@H]1[C@H](O)CC(=O)[C@@H]1CCCCC(=O)O,.,.,-,-,.,.
O=c1c2sccc2nc(SCc2cccc(Br)c2)n1CCc1ccc(Cl)cc1,-,-,-,-,.,.
OC(CON=C1c2ccccc2-c2ccccc21)CN1CCNCC1 (stereo not drawn),-,-,77.1,-,-,-
Cc1cc(OCC(=O)Nc2ccc3oc(-c4cccnc4)nc3c2)cc(C)c1Cl,-,-,-,-,.,.
COc1cc(C(=O)N2CCN(Cc3cccc4ccccc34)CC2)cc(OC)c1OC,-,-,57,-,-,-
CC(C)(C)c1ccc(S(=O)(=O)N2CCC(n3nnc4ccccc43)CC2)cc1,-,-,-,-,.,.
CCCNc1cc(C)nc(Nc2cccnc2)n1,-,-,-,-,.,.
Cc1cc(NC(=O)c2ccccc2)ccc1-c1cc2ccccc2oc1=O,-,-,-,-,.,.
O=C(NCCCN1CCOCC1)c1cc2ncc(Br)cn2n1,-,-,-,-,.,.
Cc1ccc(-c2csc(NC(=O)c3cc(Cl)cc(Cl)c3)n2)c(C)c1,-,-,75,-,-,-
Cc1ccc(NC(=S)NCc2ccco2)cc1,-,-,-,-,.,.
O=C(NNC(=S)Nc1ccccc1)C(=O)NNC(=S)Nc1ccccc1,-,-,78.6,-,58.2,-
O=C(NC1CC1)c1ccnc(-c2cccs2)c1,-,-,66,-,-,-
COC(=O)/C(=C/c1ccccc1)NC(=O)c1ccccc1OC,-,-,-,-,.,.
O=[N+]([O-])c1ccc(O)c2ncccc12,-,-,73,-,83,101
CCOC(=O)c1c(NC(=O)c2ccc(S(=O)(=O)N3CCc4ccccc4C3)cc2)sc2c1CCN(C(=O)OCC)C2,-,-,-,-,.,.
O=C(CNCc1ccccc1F)Nc1ccccc1N1CCOCC1,-,-,74.0,-,-,-
CCOC(=O)c1cnn(-c2ccccc2Cl)c1CNCCNC(C)=O,-,-,83,-,-,-
CCOC(=O)c1ccc(CN2C(=O)S/C(=C\c3ccc(OCC(=O)O)cc3)C2=O)cc1,-,-,-,-,.,.
CC(=O)CCC(=O)N1CCC(C2(Cc3ccc(F)cc3)NC(=O)N(CC3CC3)C2=O)CC1 (stereo not drawn),-,-,-,-,.,.
Cc1cc(=O)n(C)c(=O)n1CCCCNCCO,-,-,72,-,-,-
CC(C)CNC(=O)C(=O)NCC1OCCCN1S(=O)(=O)c1ccc(Cl)cc1 (stereo not drawn),-,-,64,-,-,-
CS(=O)(=O)N1CCC(N2CCN(Cc3ccccc3)CC2)CC1,-,-,54,-,-,-
SMILES,TEAD-YAP inh,FBW7 act,MITF inh,GPR151 activ,MITF inh conf,AlphaScreen intf2
C=C(C)CN(CC)C(=O)C1CCN(Cc2cc(OC)c(OC)c(OC)c2)CC1,-,-,56.3,-,-,-
CCN1CCN(CC(=O)c2ccco2)CC1,-,-,69.5,-,-,-
COc1ccc(Nc2nc(-c3ccccc3Cl)nc3ccccc23)cc1OC,-,-,-,-,.,.
CCN(CC)CCN(C)Cc1ccc(F)cc1F,-,-,57,-,-,-
N#CC1=C(N)c2ccccc2CC12CCCC2,-,-,-,-,.,.
NS(=O)(=O)c1ccc(NC(=O)c2cc(I)ccc2Cl)cc1,-,-,-,-,.,.
CCOC(=O)N1CCN(C(=O)CCS(=O)(=O)Cc2ccccc2C)CC1,-,-,-,-,.,.
Nc1ncc(-c2ccco2)nc1N1CCC(C(=O)O)CC1,-,-,73,-,-,-
COCCCNc1ccc([N+](=O)[O-])cc1C(=O)Nc1cccc(C)n1,-,-,52.1,-,-,-
